Measured values as given in PubChem BioAssay.
Several values for one entry are separate records, joined by “and”; a condition that tells them apart may be missing. Identical values can stand only once. Records with an inconclusive call do not appear. The source holds several records for some structures; these can differ, active in one and inactive in another. Activity calls are given as the source filed them. Unless noted, no rule for the calls is given here.

Experiments:
[1] = rapamycin-like changes in RPL19A-GFP expression – cell-based, S. cerevisiae, multiplex flow cytometry, primary screen (AID 1862; in the data active = percent of DMSO control GFP below about 86%;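 also: lower values mimic rapamycin by blocking the RPL19A rise seen in DMSO cells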); details: S. cerevisiae RPL19A-GFP strain, flow cytometry fluorescence, 3 h; at 10 µM; stronger effect = lower value
[2] = TOR pathway GLN3 branch reporter MEP2-GFP changes – S. cerevisiae, multiplex flow cytometry, primary screen (AID 1867;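 active = GFP response, as percent of the DMSO control, above the screen-wide mean plus 3 SD, about 139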;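 also: median GFP channel fluorescence of barcode-gated MEP2-GFP cells measured by flow cytometry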); details: S. cerevisiae MEP2-GFP strain, 3 h, at 10 µM, stronger effect = higher value
[3] = TOR pathway RTG branch CIT2 reporter changes – S. cerevisiae, GFP fusion, multiplex flow cytometry, primary screen (AID 1870;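 active = percent response above a set limit, the screen-wide mean plus 3 SD, cut at about 130% in these data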;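 also: barcoded CIT2-GFP strain pooled with four other GFP strains with rapamycin as positive control; median GFP fluorescence per well over plate mean of DMSO wells so 100% = DMSO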); details: S. cerevisiae CIT2-GFP expression, 3 h, at 10 µM, stronger effect = higher value
[4] = TOR pathway LAP4-GFP level changes – S. cerevisiae, multiplex flow cytometry, primary screen (AID 1873;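 active = GFP signal, as percent of the solvent control, above the screen mean plus 3 SD, about 149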); details: S. cerevisiae LAP4-GFP expression, 3 h, at 10 µM, stronger effect = higher value
[5] = yeast AGP1-GFP level changes, GLN3 branch – cell-based, multiplex flow cytometry, S. cerevisiae, primary screen (AID 1887;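 active = GFP signal above the screen-wide mean plus 3 SD, that is over about 124.5% of the solvent control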;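 also: AGP1-GFP fusion strain of S. cerevisiae within a five-strain barcoded multiplex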); details: 3 h, at 10 µM, stronger effect = higher value
[6] = reduced mouse 2C T cell binding to pMHC/ICAM-1 vesicles – MLPCN validation set, flow cytometry, LFA-1/ICAM-1 modulator project, pilot screen (AID 2523;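 active = response below a set limit, under 55% cells CD8-positive and vesicle-bound, and CD8 cells' 90th-percentile brightness under 279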;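 as to vesicle binding response: mean PE anti-B7-1 fluorescence of CD8+ cells relative to row control; 100% = QL9-loaded vesicles with DMSO vehicle in the same plate row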); details: 2C mouse CD8+ T cells, at 7 µM, stronger effect = lower value; double positive events: measured here: CD8+/vesicle+ event percentage
[7] = molecular target: Integrin beta-1 (Homo sapiens) + Integrin alpha-4 (Homo sapiens) (UniProt P13612+P05556); assay: alpha4beta1 integrin LIBS antibody binding reduction – U937 cells, HUTS-21 mAb, flow cytometry, validation set, VLA-4 allosteric modulator project, pilot screen (AID 2674;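 active = inhibition above 50%, about 3 SD of the validation set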;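 also: antibody binding induced by the VLA-4 ligand LDV present at three times its Kd; 0% = LDV ligand with antibody and no compound and 100% = antibody without LDV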); details: HUTS-21 LIBS mAb binding, at 6.7 µM, stronger effect = higher value
Chain of Integrin beta-1 (Homo sapiens) + Integrin alpha-4 (Homo sapiens) (P05556 whole entry, looked up): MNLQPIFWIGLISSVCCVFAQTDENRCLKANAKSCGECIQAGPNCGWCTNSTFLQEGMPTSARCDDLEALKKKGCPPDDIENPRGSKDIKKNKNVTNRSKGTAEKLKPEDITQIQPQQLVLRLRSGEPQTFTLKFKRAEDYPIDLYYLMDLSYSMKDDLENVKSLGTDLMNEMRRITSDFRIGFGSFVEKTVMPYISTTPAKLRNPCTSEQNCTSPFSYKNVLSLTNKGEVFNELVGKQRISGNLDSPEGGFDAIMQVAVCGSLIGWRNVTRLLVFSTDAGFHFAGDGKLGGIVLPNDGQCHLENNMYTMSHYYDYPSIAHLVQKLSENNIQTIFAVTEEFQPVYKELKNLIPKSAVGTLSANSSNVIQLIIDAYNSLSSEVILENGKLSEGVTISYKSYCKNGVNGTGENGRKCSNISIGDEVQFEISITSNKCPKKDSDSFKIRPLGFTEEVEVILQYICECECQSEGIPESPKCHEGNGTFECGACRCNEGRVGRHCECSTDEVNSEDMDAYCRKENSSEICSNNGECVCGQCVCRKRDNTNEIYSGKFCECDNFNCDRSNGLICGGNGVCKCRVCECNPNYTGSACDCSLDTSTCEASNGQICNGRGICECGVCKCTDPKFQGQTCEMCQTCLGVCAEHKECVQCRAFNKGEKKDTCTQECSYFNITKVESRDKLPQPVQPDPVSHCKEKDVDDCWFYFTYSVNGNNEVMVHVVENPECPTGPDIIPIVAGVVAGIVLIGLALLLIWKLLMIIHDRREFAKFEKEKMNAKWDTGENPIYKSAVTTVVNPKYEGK
Chain of Integrin beta-1 (Homo sapiens) + Integrin alpha-4 (Homo sapiens) (P13612 whole entry, looked up): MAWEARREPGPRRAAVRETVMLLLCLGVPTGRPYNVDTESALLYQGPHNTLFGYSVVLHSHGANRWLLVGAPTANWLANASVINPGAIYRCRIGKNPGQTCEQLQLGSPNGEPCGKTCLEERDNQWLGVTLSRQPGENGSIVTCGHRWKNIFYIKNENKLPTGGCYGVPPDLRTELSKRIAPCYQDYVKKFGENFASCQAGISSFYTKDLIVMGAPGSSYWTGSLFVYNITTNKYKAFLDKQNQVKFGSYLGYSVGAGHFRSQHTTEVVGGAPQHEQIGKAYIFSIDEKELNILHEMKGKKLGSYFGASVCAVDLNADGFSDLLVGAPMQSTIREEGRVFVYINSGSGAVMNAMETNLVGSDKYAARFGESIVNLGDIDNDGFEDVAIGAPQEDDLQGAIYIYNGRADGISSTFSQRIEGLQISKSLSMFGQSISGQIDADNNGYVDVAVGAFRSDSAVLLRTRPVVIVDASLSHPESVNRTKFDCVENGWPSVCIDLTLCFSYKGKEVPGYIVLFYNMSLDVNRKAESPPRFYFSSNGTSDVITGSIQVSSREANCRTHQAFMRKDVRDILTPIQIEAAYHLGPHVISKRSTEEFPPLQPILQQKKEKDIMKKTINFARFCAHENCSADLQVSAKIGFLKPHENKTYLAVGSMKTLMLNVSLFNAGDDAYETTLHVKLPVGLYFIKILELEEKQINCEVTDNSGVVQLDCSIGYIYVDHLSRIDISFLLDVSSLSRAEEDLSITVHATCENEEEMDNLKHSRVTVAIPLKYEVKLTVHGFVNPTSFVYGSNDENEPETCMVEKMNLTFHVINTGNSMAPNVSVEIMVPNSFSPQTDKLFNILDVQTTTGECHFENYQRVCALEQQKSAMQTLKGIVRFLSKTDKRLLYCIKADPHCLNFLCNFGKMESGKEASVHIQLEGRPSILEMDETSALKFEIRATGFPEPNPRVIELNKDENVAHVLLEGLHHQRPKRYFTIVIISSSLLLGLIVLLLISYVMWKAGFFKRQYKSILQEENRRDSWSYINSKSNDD

[8] = calorie-restriction mimetic ROS inhibitors, yeast – validation compound set, pilot screen (AID 2706;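 active = superoxide response below 65% of plate, a cut near 3 SD across the whole screen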;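 also: yeast exposed to compound for one week at 30 degrees C before staining; 100% = mean of all compound wells on the same plate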); details: S. cerevisiae aging, superoxide DHE fluorescence; at 10 µM; stronger effect = lower value
[9] = molecular target: Beta-adrenergic receptor kinase 1 (Homo sapiens) (UniProt P25098); assay: GRK2 binders displacing RNA aptamer, biochemical, validation, human GRK2, bead flow cytometry (AID 488806;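 active = aptamer binding inhibition above 30%, about 3 SD of noise from non-fluorescent compounds; inactive = inhibition at or below 30%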); details: bead-bound GRK2, FAM-aptamer displacement, at 10 µM, stronger effect = higher value
Chain of Beta-adrenergic receptor kinase 1 (Homo sapiens) (P25098 whole entry, looked up): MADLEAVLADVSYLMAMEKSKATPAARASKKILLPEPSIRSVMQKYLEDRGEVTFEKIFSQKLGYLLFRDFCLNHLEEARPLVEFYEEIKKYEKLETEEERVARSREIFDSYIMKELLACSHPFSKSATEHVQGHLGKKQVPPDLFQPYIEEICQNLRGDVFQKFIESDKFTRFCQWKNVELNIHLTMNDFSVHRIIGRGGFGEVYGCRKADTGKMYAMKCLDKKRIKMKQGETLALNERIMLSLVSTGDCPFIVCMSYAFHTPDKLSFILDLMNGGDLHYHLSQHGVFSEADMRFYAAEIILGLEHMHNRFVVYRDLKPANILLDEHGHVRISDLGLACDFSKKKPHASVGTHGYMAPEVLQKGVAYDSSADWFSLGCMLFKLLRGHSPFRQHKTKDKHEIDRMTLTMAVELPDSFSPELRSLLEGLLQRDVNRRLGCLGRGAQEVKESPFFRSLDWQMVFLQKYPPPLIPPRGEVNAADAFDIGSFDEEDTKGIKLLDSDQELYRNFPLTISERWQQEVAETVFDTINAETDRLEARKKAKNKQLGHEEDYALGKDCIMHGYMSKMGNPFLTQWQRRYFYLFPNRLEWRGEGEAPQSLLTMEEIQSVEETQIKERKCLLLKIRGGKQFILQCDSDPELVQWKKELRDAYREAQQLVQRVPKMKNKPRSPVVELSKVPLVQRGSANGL

[10] = molecular target: Beta-2 adrenergic receptor (Homo sapiens) (UniProt P07550); assay: agonist-induced loss of surface beta2AR – cell-based, FAP fluorogen, flow cytometry, validation set, pilot screen (AID 504459;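 active = percent response above 42, roughly 3 SD of non-fluorescent test compounds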;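 also: agonist-driven loss of surface beta2AR via internalization measured by FAP dye flow cytometry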); details: Am2.2-beta2AR cells, at 10 µM, stronger effect = higher value
Chain of Beta-2 adrenergic receptor (Homo sapiens) (P07550 whole entry, looked up): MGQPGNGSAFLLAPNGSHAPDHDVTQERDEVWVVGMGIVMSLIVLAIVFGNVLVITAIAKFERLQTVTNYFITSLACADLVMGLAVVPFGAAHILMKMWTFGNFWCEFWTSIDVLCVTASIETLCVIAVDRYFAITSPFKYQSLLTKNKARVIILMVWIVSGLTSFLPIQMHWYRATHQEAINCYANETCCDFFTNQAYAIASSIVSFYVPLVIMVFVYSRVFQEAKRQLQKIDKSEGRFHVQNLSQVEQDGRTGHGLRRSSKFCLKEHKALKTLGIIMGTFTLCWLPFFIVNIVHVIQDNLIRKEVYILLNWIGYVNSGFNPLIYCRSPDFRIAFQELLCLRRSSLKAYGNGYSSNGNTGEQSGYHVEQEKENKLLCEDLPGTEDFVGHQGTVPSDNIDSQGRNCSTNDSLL

[11] = molecular target: AP-2 complex subunit beta (Homo sapiens) (UniProt P63010); assay: beta-arrestin/AP2 interaction blockers – biochemical, validation set, GST-AP2 beads, flow cytometry, pilot screen (AID 504541;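 active = inhibition above 54%, about 3 SD of non-fluorescent compounds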;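 also: AP2 carries R879A mutation and is captured from E. coli lysate; bead-bound FITC arrestin peptide fluorescence measuring arrestin peptide binding to AP2; 0% = DMSO wells and 100% = excess unlabeled arrestin peptide control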); details: FITC arrestin peptide, at 10 µM, stronger effect = higher value
Chain of AP-2 complex subunit beta (Homo sapiens) (P63010 whole entry, looked up, one chain of several): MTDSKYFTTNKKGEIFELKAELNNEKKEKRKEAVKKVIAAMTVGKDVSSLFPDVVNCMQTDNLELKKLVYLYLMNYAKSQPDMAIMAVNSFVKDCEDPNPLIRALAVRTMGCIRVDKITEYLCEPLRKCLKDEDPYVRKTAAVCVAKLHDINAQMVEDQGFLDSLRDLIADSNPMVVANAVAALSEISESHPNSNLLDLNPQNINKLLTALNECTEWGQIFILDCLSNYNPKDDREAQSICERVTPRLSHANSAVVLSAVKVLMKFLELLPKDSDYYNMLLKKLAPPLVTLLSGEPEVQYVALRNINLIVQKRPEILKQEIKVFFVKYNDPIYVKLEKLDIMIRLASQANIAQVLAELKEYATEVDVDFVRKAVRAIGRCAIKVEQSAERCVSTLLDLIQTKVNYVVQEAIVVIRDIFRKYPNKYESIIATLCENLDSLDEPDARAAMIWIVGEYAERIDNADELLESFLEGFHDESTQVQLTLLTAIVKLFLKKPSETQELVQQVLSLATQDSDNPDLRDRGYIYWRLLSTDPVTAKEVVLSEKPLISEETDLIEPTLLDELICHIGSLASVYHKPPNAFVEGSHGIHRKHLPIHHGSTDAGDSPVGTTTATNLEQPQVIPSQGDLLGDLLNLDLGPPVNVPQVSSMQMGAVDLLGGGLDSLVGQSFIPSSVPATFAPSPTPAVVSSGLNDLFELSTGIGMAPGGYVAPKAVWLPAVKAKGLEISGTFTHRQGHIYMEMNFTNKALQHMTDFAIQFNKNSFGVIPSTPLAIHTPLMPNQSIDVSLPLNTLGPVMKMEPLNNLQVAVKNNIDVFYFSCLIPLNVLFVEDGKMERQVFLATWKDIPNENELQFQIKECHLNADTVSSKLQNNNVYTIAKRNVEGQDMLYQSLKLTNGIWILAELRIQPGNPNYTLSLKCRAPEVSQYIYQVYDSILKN

[12] = cytosolic pH regulators acting via V-ATPase – S. cerevisiae, pHLuorin, HTS validation (AID 504600; in the data active = response above about 15%;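 also: plate controls were DMSO for no effect and reference compound for full effect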); details: V-ATPase proton transport, at 10 µM, stronger effect = higher value
[13] = test system: anti-desmoglein-3 scFv antibody binding to human DSG3; assay: blockers of pathogenic pemphigus antibody–desmoglein-3 binding – biochemical, validation compound set, bead-based, flow cytometry, pilot screen (AID 588368;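 active = binding below the plate cutoff, the plate median minus 3 SD, with a reading above zero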;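 also: signal is the median channel fluorescence of bead-bound GFP antibody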); details: Protein G beads, DSG3-Fc, scFv-GFP binding, at 10 µM, stronger effect = lower value
[14] = test system: Botulinum neurotoxin type F light chain protease (Clostridium botulinum); assay: Clostridium botulinum type F light chain protease inhibitors, microsphere substrate cleavage, validation (AID 588459); details: multiplex microsphere protease substrate cleavage assay, flow cytometry; at 10 µM; stronger effect = higher value
[15] = molecular target: Botulinum neurotoxin type A (Clostridium botulinum) (UniProt P0DPI0); assay: BoNT/A light chain protease inhibitors, biochemical, multiplex microsphere flow cytometry, validation set (AID 588460); details: at 10 µM, stronger effect = higher value
[16] = molecular target: Lethal factor (Bacillus anthracis) (UniProt P15917); assay: Bacillus anthracis lethal factor inhibition, microsphere flow cytometry protease assay, validation at 10 µM (AID 588461); details: multiplex microsphere protease cleavage assay, stronger effect = higher value
Chain of Lethal factor (Bacillus anthracis) (P15917 whole entry, looked up): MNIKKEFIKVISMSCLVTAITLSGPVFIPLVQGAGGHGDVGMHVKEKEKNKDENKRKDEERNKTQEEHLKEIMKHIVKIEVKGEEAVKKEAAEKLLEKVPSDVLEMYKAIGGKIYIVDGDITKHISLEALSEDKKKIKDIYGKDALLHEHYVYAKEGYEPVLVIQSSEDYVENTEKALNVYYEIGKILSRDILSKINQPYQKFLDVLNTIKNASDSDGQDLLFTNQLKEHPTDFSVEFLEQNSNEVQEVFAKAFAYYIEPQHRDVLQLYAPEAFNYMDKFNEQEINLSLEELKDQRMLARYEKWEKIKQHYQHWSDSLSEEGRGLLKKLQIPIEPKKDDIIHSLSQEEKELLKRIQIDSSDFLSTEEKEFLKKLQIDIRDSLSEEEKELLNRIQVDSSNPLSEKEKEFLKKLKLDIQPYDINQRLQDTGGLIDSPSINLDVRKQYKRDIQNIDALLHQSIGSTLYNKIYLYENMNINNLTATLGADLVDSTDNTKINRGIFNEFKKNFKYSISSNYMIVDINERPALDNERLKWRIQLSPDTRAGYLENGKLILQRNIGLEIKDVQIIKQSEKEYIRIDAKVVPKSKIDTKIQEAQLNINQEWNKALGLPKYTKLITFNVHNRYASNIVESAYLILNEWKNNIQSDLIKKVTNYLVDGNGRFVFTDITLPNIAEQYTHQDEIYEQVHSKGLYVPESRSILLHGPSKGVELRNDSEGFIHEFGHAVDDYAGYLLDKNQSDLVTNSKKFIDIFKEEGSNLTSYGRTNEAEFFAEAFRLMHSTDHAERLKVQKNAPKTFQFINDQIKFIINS

[17] = Nile Red efflux blockade in pump-expressing yeast – validation compound set, multiplex, phenotypic, pilot screen (AID 588506;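 active = efflux inhibition above 0.42, the validation set average plus 4 SD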;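 also: Nile Red retained in cells so higher fluorescence means more efflux inhibition; 0 = negative control wells and 1 = enniatin B 25 µM full block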); details: S. cerevisiae pump-expressing triplex, Nile Red efflux flow cytometry; at 10 µM; stronger effect = higher value
[18] = molecular target: ATP-binding cassette sub-family B member 6 (Homo sapiens) (UniProt Q9NP58); assay: blockers of ABCB6-driven porphyrin uptake – K562-ABCB6 cells, flow cytometry, validation set, pilot screen (AID 588550;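 active = inhibition above the screen-wide mean plus 3 SD, about 51%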;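 also: 0% = DMSO wells and 100% = benzethonium chloride 70 µM positive control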); details: K562-ABCB6 porphyrin accumulation, 1 h, at 10 µM, stronger effect = higher value
[19] = AML differentiation inducers, ER-HoxA9 marrow cells – cell-based, GFP/MAC1 double positive, flow cytometry, validation set, primary screen (AID 588685;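 active = differentiation response of at least 50%, scaled between solvent and reference control, from cells with both markers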;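 also: compound exposure lasts four days before antibody staining and flow analysis; 0% = DMSO wells and 100% = 5 µM fulvestrant positive control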); details: stronger effect = higher value

[N-]=[N+]=CC(=O)OC[C@H](N)C(=O)O
64.4%: double positive events [6]
inactive: percent of DMSO control GFP [1] 102% | GFP response vs DMSO [2] 102% | percent response of DMSO control [3] 100% | GFP response vs DMSO [4] 109% | GFP response, % of DMSO [5] 110% | vesicle binding response [6] 133% | inhibition [7] 12.5% | superoxide response (% of plate) [8] 97.4% | aptamer binding inhibition [9] 5% | response [10] -13% | inhibition [11] 4.06% | response [12] 2.12% | binding (% of control) [13] 92.8% | inhibition [14] 2.7% | inhibition [15] 1.2% | inhibition [16] 2.3% | efflux inhibition (fraction of control) [17] -0.13 | inhibition [18] 5% | differentiation response [19] 0.92%

CC(C)C[C@H]1C(=O)N2CCCC2[C@]2(O)O[C@](NC(=O)[C@@H]3C=C4c5cccc6[nH]cc(c56)CC4N(C)C3)(C(C)C)C(=O)N12 (stereo not given in full)
inactive: percent of DMSO control GFP [1] 93.5% | GFP response vs DMSO [2] 116% | percent response of DMSO control [3] 96.6% | GFP response vs DMSO [4] 79.2% | GFP response, % of DMSO [5] 96.6% | vesicle binding response [6] 108% | inhibition [7] -162% | superoxide response (% of plate) [8] 94.2% | aptamer binding inhibition [9] 5% | response [10] -35.9% | inhibition [11] 4.91% | response [12] 3.06% | binding (% of control) [13] 109% | inhibition [14] -7% | inhibition [15] -1.6% | inhibition [16] -34.6% | efflux inhibition (fraction of control) [17] 0.41 | inhibition [18] 10% | differentiation response [19] -6.55%
61.2%: double positive events [6]

C[N+](C)(C)Cc1ccccc1
64.9%: double positive events [6]
inactive: percent of DMSO control GFP [1] 103% | GFP response vs DMSO [2] 105% | percent response of DMSO control [3] 106% | GFP response vs DMSO [4] 109% | GFP response, % of DMSO [5] 110% | vesicle binding response [6] 147% | inhibition [7] -14.5% | superoxide response (% of plate) [8] 89.2% | aptamer binding inhibition [9] -1% | response [10] -3.98% | inhibition [11] 3.88% | response [12] -0.83% | binding (% of control) [13] 103% | inhibition [14] 1.5% | inhibition [15] 0.6% | inhibition [16] 4.6% | efflux inhibition (fraction of control) [17] 0.245 | inhibition [18] 1% | differentiation response [19] -14.8%

CC(=O)c1ccc(-c2ccccc2)cc1
63.6%: double positive events [6]
inactive: percent of DMSO control GFP [1] 97% | GFP response vs DMSO [2] 120% | percent response of DMSO control [3] 110% | GFP response vs DMSO [4] 84.7% | GFP response, % of DMSO [5] 103% | vesicle binding response [6] 339% | inhibition [7] -15.8% | superoxide response (% of plate) [8] 96.8% | aptamer binding inhibition [9] -3% | response [10] 9.21% | inhibition [11] -0.36% | response [12] 1% | binding (% of control) [13] 108% | inhibition [14] -2.6% | inhibition [15] -1.2% | inhibition [16] -1.9% | efflux inhibition (fraction of control) [17] -0.06 | inhibition [18] 14% | differentiation response [19] 4.91%

NC(=O)CN1CCCC1=O
54.5%: double positive events [6]
inactive: percent of DMSO control GFP [1] 95% | GFP response vs DMSO [2] 113% | percent response of DMSO control [3] 118% | GFP response vs DMSO [4] 73.2% | GFP response, % of DMSO [5] 91% | vesicle binding response [6] 191% | inhibition [7] 3.55% | superoxide response (% of plate) [8] 95.8% | aptamer binding inhibition [9] -4% | response [10] -20.5% | inhibition [11] -5.52% | response [12] 0.81% | binding (% of control) [13] 105% | inhibition [14] 1.5% | inhibition [15] 0.4% | inhibition [16] 1.1% | efflux inhibition (fraction of control) [17] -0.09 | inhibition [18] 4% | differentiation response [19] -1.64%

Cn1c(O)c(C=NCCc2c[nH]c3ccccc23)c(=O)n(C)c1=O
inactive: percent of DMSO control GFP [1] 100% | GFP response vs DMSO [2] 111% | percent response of DMSO control [3] 97.7% | GFP response vs DMSO [4] 120% | GFP response, % of DMSO [5] 110% | vesicle binding response [6] 17400% | inhibition [7] 5.03% | superoxide response (% of plate) [8] 106% | aptamer binding inhibition [9] 5% | response [10] -8.95% | inhibition [11] -3.21% | response [12] 3.13% | binding (% of control) [13] 96.8% | inhibition [14] -1.3% | inhibition [15] 1.4% | inhibition [16] -1.6% | efflux inhibition (fraction of control) [17] -0.06 | inhibition [18] 6% | differentiation response [19] -23.2%
76.2%: double positive events [6]

C[C@H]1CC[C@@]2(C)[C@@H](CC[C@@H]3[C@@H]2CC[C@]2(C)[C@@H](O)CC[C@@H]32)C1
61%: double positive events [6]
inactive: percent of DMSO control GFP [1] 99.9% | GFP response vs DMSO [2] 103% | percent response of DMSO control [3] 92% | GFP response vs DMSO [4] 137% | GFP response, % of DMSO [5] 102% | vesicle binding response [6] 376% | inhibition [7] 6.4% | superoxide response (% of plate) [8] 97.5% | aptamer binding inhibition [9] 0% | response [10] 8.67% | inhibition [11] -8.56% | response [12] 1.08% | binding (% of control) [13] 99.5% | inhibition [14] 2% | inhibition [15] 1.1% | inhibition [16] -4.7% | efflux inhibition (fraction of control) [17] -0.03 | inhibition [18] -3% | differentiation response [19] -8.8%

C[N+]1(C)CCc2cc3c(cc2[C@H]1[C@@H]1OC(=O)c2c1ccc1c2OCO1)OCO3
inactive: percent of DMSO control GFP [1] 105% and 102% | GFP response vs DMSO [2] 102% and 108% | percent response of DMSO control [3] 104% and 93.1% | GFP response vs DMSO [4] 98% and 90.1% | GFP response, % of DMSO [5] 100% and 93.4% | vesicle binding response [6] 128% and 1190% | inhibition [7] 5.61% and 11% | superoxide response (% of plate) [8] 93.4% and 102% | aptamer binding inhibition [9] -1% and 5% | response [10] -0.95% and -3.71% | response [12] -7.78% and 0.91% | binding (% of control) [13] 101% and 97.9% | inhibition [14] -0.6% and -2.3% | inhibition [15] -1% and -0.6% | inhibition [16] 1% and -2.4% | efflux inhibition (fraction of control) [17] 0.115 and -0.1 | inhibition [18] 24% and -3% | differentiation response [19] -10.4% and 1.22%
60.5% and 65.5%: double positive events [6]
55.1% (active) and -7.04% (inactive): inhibition [11]
